Source: PubChem BioAssay AID1347416 (National Center for Advancing Translational Sciences (NCATS), 2020)
“And” between values parts separate entries of the source, which are not always exact repeats. Equal values may be shown once. The whole screen tested about 4,100 compounds, of which about 1,600 (39%) were called active. Not shown: some 25% with an inconclusive outcome. This is one part of the list. Unmarked numbers belong to inactive results. The call rests on the fitted dose curve; in most records, active means well fitted inhibition curve with a large enough effect; inconclusive means small, poorly fitted or top-dose-only effect; inactive means no such curve, though single readings can be large or run the other way.

Assay: qHTS Validation assay for Inhibitors of Plasmodium falciparum Dd2 growth in vitro; further: nearly all actives have a fitted effect of over 70% in size
Conditions: P. falciparum Dd2 in RBCs, SYBR Green growth, 72 h; series mostly up to 28.7 µM; activity change, negative = inhibition: at the top concentration
From the text: Malaria, a parasitic disease spread to humans through the bite of a Plasmodium infected Anopheles mosquito, continues to be a global health burden affecting millions of people, with an estimated 228 million cases and 405,000 deaths in 2018. Concerns about safety and limitations of current antimalarial treatments strongly emphasize the need to develop new therapeutic options. The scarce number of chemotypes and validated drug targets with efficacy against the liver stage, have hindered development of new antimalarials. To address this, a chemoprophylactic drug discovery effort was conducted through a combined phenotypic high-throughput asexual blood stage and liver stage screen, providing a robust foundation to identify liver-stage active lead chemotypes. Compounds were initially screened against Plasmodium falciparum Dd2 strain parasites using a in vitro SYBRGreen-1 based 72 hr proliferation assay to identify novel chemotypes to advance to liver stage assays. NIH/NCATS Early Translation Branch Assay Submitter (PI): Anton Simeonov Ph.D.
[…] Assay Protocol: PROTOCOL TABLE (as described by Inglese et al., 2007) SEQUENCE No. (e.g., 1, 2, 3, etc.); PARAMETER (e.g., Cells, Incubation, Reagent, etc.); VALUE; DESCRIPTION SEQUENCE, Parameter, Description 1; Reagent; 3 uL complete malaria growth medium, 1536 TC treated Black clear bottom plate 2; Controls; 23 nL positive control artesunate (300 nM final) to column 1; Neutral control DMSO to columns 2-4 3; Compound; 23 nL of compounds in dose response concentration (29 uM to 0.5 nM final) 4; Reagent; 5 uL malaria infected red blood cells (2.5% hematocrit final, 0.3% parasitemia 5; Time; 72 hours at 37C (5% O2, 5% CO2, 90% N2; 95% Rh) 6; Reagent; 2 uL lysis buffer/SYBRGreen-1, 25 sec shake immediately following dispense 7; Time; ~16 hours at 37C (5% O2, 5% CO2, 90% N2; 95% Rh) 8; Detector; EnVision (PerkinElmer) bottom read at 485/14nm excitation and 535/25 nm emission NOTES (numbers refer to sequence above): 1; Complete Malaria Growth Media: 1X RPMI-1640 w/L-glutamine, 5.5g/L Albumax II, 367 uM Hypoxanthine, 25 mM HEPES, 0.25% Sodium Bicarbonate, 35 uM Gentamicin sulfate 2; Controls were added using the Kalypsis Pintool (Wako USA) equipped with 1536 pinhead 3; Compounds were added in a 7-point, titration with a high final concentration of 29 uM by Pintool from seven inter-plate titrations of library plates and two DMSO control plates at the beginning and end (see Yasgar et al., 2008). 4; Red blood cells infected with Plasmodium falciparum Dd2 parasites were used. 6; Lysis buffer: 20 mM Tris-HCl, 10 mM EDTA, 0.16% Saponin, 1.6% Triton-X, 10X SYBR Green. REFERENCE: Inglese J, Shamu CE, Guy RK. 2007. Reporting data from high-throughput screening of small-molecule libraries. Nat Chem Biol. doi:10.1038/nchembio0807-438 Yasgar A, Shinn P, Jadhav A, Auld D, Michael S, Zheng W, Austin CP, Inglese J, Simeonov A. 2008. Compound Management for Quantitative High-Throughput Screening. J Lab Autom 13:79-89. doi:10.1016/j.jala.2007.12.004
On the % scale 0 is the no-effect control and ±100 the full control effect; potency means the concentration at half of the fitted maximal effect.

Question: With `CNC(=O)Oc1cccc(-c2cn3cc(OC(=O)NC)ccc3n2)c1` as the molecule, how does the “activity change, negative = inhibition” value read?
Answer: The value was -2.9%.

Question: With `Cc1ccc(C(=O)N2[C@H]3CC[C@@H]2c2cnc(-c4ccccc4)nc2C3)cn1` as the molecule, how does the “activity change, negative = inhibition” value read?
Answer: The value was -30.1%.

Question: For `CCCCn1c(NS(=O)(=O)c2ccccc2)c(C(=O)OCC)c2nc3ccccc3nc21`, which Potency is on record?
Answer: The Potency was 10.6 µM (active).

Question: For `CCOC(=O)C1(c2ccccc2)CCN(CCC(C#N)(c2ccccc2)c2ccccc2)CC1`, which Potency is on record?
Answer: Its Potency is 5.31 µM (active).

Question: With `O=C(NC1CN2CCC1CC2)c1ccc(-c2ccc([N+](=O)[O-])cc2)o1` (centres undefined) as the molecule, how does the “activity change, negative = inhibition” value read?
Answer: Its value is 13.2%.

Question: With `Cc1ccc(CN2C3CCCC2CC(NC(=O)Nc2cccc(F)c2)C3)cc1` (centres undefined) as the molecule, how does the Potency read?
Answer: Its Potency is 10.6 µM (active).

Question: Which Potency does the source give for `Oc1c(Cl)cc(Cl)cc1CN1CCN(Cc2ccccc2)CC1` here?
Answer: Its Potency is 0.668 µM (active).

Question: With `CCCCCSc1cc(O)c(C(CNC)C(C)C)cc1OC` (centres undefined) as the molecule, how does the Potency read?
Answer: Its Potency is 0.168 µM (active).

Question: Which Potency does the source give for `COc1cccc([C@@H]2CCN(Cc3[nH]c4ccccc4c3C)C[C@H]2O)c1` here?
Answer: Its Potency is 1.5 µM (active).

Question: For `FC(F)(F)CN1C2CCC1CN(c1nnc(Cl)c3ccccc13)C2`, which Potency is on record?
Answer: Its Potency is 2.11 µM (active).

Question: With `C[n+]1c(-c2ccccc2)cc(-c2ccc(Cl)cc2)cc1-c1ccccc1` as the molecule, how does the Potency read?
Answer: The Potency was 6.68 µM (active).

Question: For `O=C1NC2(CCCN(Cc3ccccn3)C2)COc2ccccc21` (centres undefined), which Potency is on record?
Answer: The Potency was 4.85 µM (active).

Question: For `COc1ccc(NC(=O)OC[C@H]2C[C@@H]3CCN2C[C@@H]3c2cc(C3CCCC3)nc(-c3ccncc3)n2)cc1`, which Potency is on record?
Answer: The Potency was 4.22 µM (active).

Question: With `COc1cc(C2NCc3ccccc3-n3cccc32)ccc1O` (centres undefined) as the molecule, how does the Potency read?
Answer: The Potency was 2.66 µM (active).

Question: For `Cc1nc2c(=O)n(C)c(=O)nc-2n(C)n1`, which Potency is on record?
Answer: Its Potency is 0.422 µM (active).

Question: Which Potency does the source give for `Oc1ccc(Br)cc1CN1CCN(c2ccccc2)CC1` here?
Answer: Its Potency is 2.11 µM (active).

Question: Which Potency does the source give for `CCC(CC)c1cc([C@H]2CN3CC[C@H]2C[C@@H]3CNC(C)=O)nc(-c2ccncc2)n1` here?
Answer: Its Potency is 15.3 µM (active).

Question: With `O=C(C[C@@H]1NCCC[C@H]1O)Cn1cnc2cc(Br)c(Cl)cc2c1=O` as the molecule, how does the Potency read?
Answer: Its Potency is 2.37 µM (active).

Question: Which Potency does the source give for `COC(=O)C1=C(c2ccc(-c3ccccc3)c(F)c2)C[C@@H]2CC[C@H]1N2C(=O)NCc1cccc2ccccc12` here?
Answer: The Potency was 10.6 µM (active).

Question: Which Potency does the source give for `O=C(NC[C@H]1C[C@@H]2CCN1C[C@@H]2CN1CCC(Cc2ccccc2)CC1)c1ccccc1` here?
Answer: Its Potency is 7.69 µM (active).

Question: Which Potency does the source give for `COc1cc2c(cc1Oc1cccc(N(C)C)c1)NC(=O)C21CCN(c2cnccn2)CC1` here?
Answer: The Potency was 1.5 µM (active).

Question: With `Cc1nc(-c2ccco2)cc([C@H]2CN3CC[C@H]2C[C@@H]3CNCc2ccccc2)n1` as the molecule, how does the Potency read?
Answer: The Potency was 4.33 µM (active).

Question: With `CCOc1ccc(CN2C(=O)c3ccccc3Sc3ccc(C(=O)N4CCC5(CC4)OCCO5)cc32)cc1` as the molecule, how does the Potency read?
Answer: The Potency was 4.22 µM (active).

Question: For `CC(C(=O)c1c[nH]c2ccccc12)N1CCN(C(=O)c2ccco2)CC1` (centres undefined), which Potency is on record?
Answer: The Potency was 5.96 µM (active).

Question: With `CCN1CCN(Cc2cc(Br)cc(Br)c2O)CC1` as the molecule, how does the Potency read?
Answer: The Potency was 7.5 µM (active).

Question: With `COc1ccc(CN2CCCC(C(=O)c3ccc(Cl)cc3)C2)c(O)c1` (centres undefined) as the molecule, how does the Potency read?
Answer: Its Potency is 0.531 µM (active).

Question: With `COc1cc2c(cc1OCc1ccccc1)N([S+](=O)([O-])c1cccnc1)CC21CCN(C)CC1` as the molecule, how does the Potency read?
Answer: Its Potency is 10.6 µM (active).

Question: With `Oc1ccc(C2NCc3ccccc3-n3cccc32)cc1Cl` (centres undefined) as the molecule, how does the Potency read?
Answer: Its Potency is 1.19 µM (active) and 1.5 µM (active).

Question: Which Potency does the source give for `CCOc1ccc(CN(CCc2ccc3c(c2)OCO3)Cc2cc(OC)ccc2O)cc1` here?
Answer: Its Potency is 0.668 µM (active).

Question: Which Potency does the source give for `COc1ccc(-c2cc([C@H]3CN4CC[C@H]3C[C@@H]4CNC(=O)NC3CCCCC3)n(C)n2)cc1` here?
Answer: The Potency was 1.88 µM (active).

Question: With `O=C(Nc1ccccc1)OC[C@H]1C[C@@H]2CCN1C[C@@H]2c1cc(C2CCCC2)nc(-c2ccncc2)n1` as the molecule, how does the Potency read?
Answer: Its Potency is 1.68 µM (active).

Question: With `COc1ccccc1N1CCN(Cc2cc(C)c(C)cc2O)CC1` as the molecule, how does the Potency read?
Answer: Its Potency is 0.376 µM (active).

Question: For `CCN(CC)C1=NC(=[N+](CC)CC)c2ccccc21`, which Potency is on record?
Answer: The Potency was 5.31 µM (active).

Question: With `COC1C(=O)N(c2cccc(F)c2)C12CCNCC2` (centres undefined) as the molecule, how does the Potency read?
Answer: Its Potency is 10.6 µM (active).

Question: For `CCc1ccc(CN2CCN(Cc3cc(Br)ccc3O)CC2)cc1`, which Potency is on record?
Answer: Its Potency is 2.11 µM (active).

Question: Which Potency does the source give for `CC[C@H]1CN2CC[C@H]1C[C@@H]2CNCc1ccc(SC)cc1` here?
Answer: The Potency was 4.33 µM (active).

Question: With `COc1cc2c(cc1OCc1ccccc1)NC(=O)C21CCN(c2ccccn2)CC1` as the molecule, how does the Potency read?
Answer: Its Potency is 15.3 µM (active).

Question: With `Cn1cc(C(=O)N2[C@H]3CC[C@@H]2c2cnc(-c4ccccc4)nc2C3)cn1` as the molecule, how does the “activity change, negative = inhibition” value read?
Answer: The value was 6.34%.

Question: Which Potency does the source give for `C[n+]1c2ccccc2nc2ccc(NCCO)cc21` here?
Answer: The Potency was 1.19 µM (active).

Question: For `COc1cc2c(cc1OCC1CC1)NC(=O)C21CCN(c2nccs2)CC1`, which Potency is on record?
Answer: Its Potency is 21.7 µM (active).

Question: Which “activity change, negative = inhibition” value does the source give for `COC(=O)C(C)Oc1cc(C)cc2oc(=O)c3c(c12)CCC3` (centres undefined) here?
Answer: Its value is -27.6%.

Question: With `CC(C)CCNC(=O)c1cc(C(=O)c2cc(Br)ccc2O)cn(CCC(C)C)c1=O` as the molecule, how does the Potency read?
Answer: Its Potency is 0.944 µM (active).

Question: With `CC(NCc1ccc(Cl)cc1Cl)C(O)c1ccccc1` (centres undefined) as the molecule, how does the Potency read?
Answer: The Potency was 4.73 µM (active).

Question: For `Cc1nc(-c2ccccc2)cc([C@H]2CN3CC[C@H]2C[C@@H]3CN(Cc2ccco2)Cc2ccco2)n1`, which Potency is on record?
Answer: Its Potency is 2.99 µM (active).

Question: With `Cc1ccccc1CN1C(=O)CN=C(c2ccccc2)c2cc(Cl)ccc21` as the molecule, how does the Potency read?
Answer: The Potency was 16.8 µM (active).

Question: For `CCC(CC)c1cc([C@H]2CN3CC[C@H]2C[C@@H]3CNC(=O)NCc2ccccc2)nc(-c2ccncc2)n1`, which Potency is on record?
Answer: Its Potency is 4.22 µM (active).

Question: Which Potency does the source give for `C#C[C@H]1CN2CC[C@H]1C[C@@H]2CNCc1cccc(Cl)c1` here?
Answer: The Potency was 4.85 µM (active).

Question: With `COc1cc2c(cc1OC1CCCC1)NC(=O)C21CCN(c2cnccn2)CC1` as the molecule, how does the Potency read?
Answer: Its Potency is 7.69 µM (active).

Question: Which Potency does the source give for `Clc1ccc(C(Cn2ccnc2)OCc2csc3c(Cl)cccc23)c(Cl)c1` (centres undefined) here?
Answer: The Potency was 2.37 µM (active).
